According to ChEMBL document CHEMBL3988442, “University of Dundee, Small-Polar-MMV Screening Library” (2021):
Screen size: about 48,000 compounds; about 13,000 (27%) showed an effect of 50% or more. Some of the results follow.

System: Wolbachia pipientis
Assay: Anti-Wolbachia Cell-Based Screen
Type: functional
Set-up: scale not given: in the data most compounds retested in dose-response had high values
Details: 5 µM

First: CC(C)c1nccc([C@H]2C[C@@H]3CCN(Cc4ccco4)C[C@H]3O2)n1
Second: C[C@H]1C[C@@H]2CCN(Cc3nccs3)C[C@H]2O1
The “Percent Effect” value of the first is higher: -3.761% for the first, -9.973% for the second.

First: O=C(Nc1cccnc1)[C@H]1CN(Cc2cccs2)C[C@H]2OCC[C@@H]12
Second: Cc1cccc(C(=O)N2C[C@@H]3OCCN(C(C)C)[C@@H]3C2)n1
The “Percent Effect” value of the first is higher: -5.403% for the first, -13.51% for the second.

First: CNS(=O)(=O)CC(=O)NC(C)Cc1ccccc1Br (configuration not stated)
Second: CCOCC(O)CN1CCN(C(=O)Cc2ccccc2C)CC1 (configuration not stated)
The “Percent Effect” value of the first is lower: -19.16% for the first, -8.235% for the second.

Compared with COCCNC(=O)c1cn(C(C)(C)C)c2ncccc12, COCCCNC(=O)c1cn(C(C)(C)C)c2ncccc12 is higher in “Percent Effect” value: 1.004% for the first, 120.5% for the second.

Going from CCOCCCNC(=O)c1cn(C(C)(C)C)c2ncccc12 to COCC(C)NC(=O)c1cn(C(C)(C)C)c2ncccc12 (configuration not stated), the “Percent Effect” value falls from 117.9% to 0.2413%.

Compared with COCCN(CCOC)C(=O)c1cn(C(C)(C)C)c2ncccc12, Cc1cccnc1CCNC(=O)[C@@]12CNC[C@@H]1CN(S(C)(=O)=O)C2 is lower in “Percent Effect” value: 135.3% for the first, -16.39% for the second.

Compared with CC(Cn1ccnc1)NCc1n[nH]c2c1CCC2 (configuration not stated), CC(Cn1ccnc1)NCc1csc2c1CCCC2 (configuration not stated) is higher in “Percent Effect” value: -9.016% for the first, -4.512% for the second.

First: N#Cc1ccc(N2CCC(OC3CCOCC3)CC2)cc1Cl
Second: N#Cc1cccc(N2CCOC3(CNCCOC3)C2)n1 (configuration not stated)
The “Percent Effect” value of the first is higher: -7.664% for the first, -42.42% for the second.

Going from O=C(CC[C@@H]1CCCN2CCCC[C@H]12)NCCc1cc(O)ncn1 to O=C(Cc1ccc(-n2cccn2)cc1)N1CCN2CCCCC2C1 (configuration not stated), the “Percent Effect” value rises from -16.08% to 0.2002%.

Compared with CCc1noc(CC)c1CC(=O)N1CCN(C(C#N)C(C)C)CC1 (configuration not stated), CCC(O)CN1CCN(C(=O)Cc2c(C)nc(C)[nH]c2=O)CC1 (configuration not stated) is lower in “Percent Effect” value: -3.422% for the first, -7.478% for the second.

Going from Cc1noc([C@]23COC[C@H]2CN(Cc2cc(C)on2)C3)n1.O=C(O)C(F)(F)F to Cc1cc(CN2C[C@@H]3COC[C@]3(CNS(C)(=O)=O)C2)no1.O=C(O)C(F)(F)F, the “Percent Effect” value falls from 2.509% to -0.4635%.

First: FC(F)CN1CCOC(Cn2cccn2)C1 (configuration not stated)
Second: CCC(O)CN1CCN(C(=O)Cc2nc(-c3ccco3)oc2C)CC1 (configuration not stated)
The “Percent Effect” value of the first is higher: 120.3% for the first, -5.833% for the second.

First: Cc1ncc2c(c1CNC(=O)C1(C)CCCO1)CCNC2 (configuration not stated)
Second: Cc1nc(C2(NCC(=O)NCc3cccs3)CCCCC2)no1
The “Percent Effect” value of the first is lower: 2.031% for the first, 113.6% for the second.

Going from CC(C)NC(=O)[C@@H]1C[C@H]2NCC[C@H]2O1.Cl to CC(C)NC(=O)[C@H]1C[C@H]2NCCO[C@@H]2C1, the “Percent Effect” value falls from 109.5% to 34.99%.

Going from O=C(NC1CCC1)[C@H]1C[C@H]2NCCO[C@@H]2C1 to Cl.Cl.c1ccc(COC[C@@H]2CCC[C@@]23CNCCO3)nc1, the “Percent Effect” value rises from -2.9% to 92.25%.

Going from COCC(=O)N1CC[C@H]2[C@H]1CCN2CC(C)C to CCC(O)CN1CCN(C(=O)Cc2cc(C)ccc2OC)CC1 (configuration not stated), the “Percent Effect” value rises from -1.269% to 134%.

Going from O=C(O)C(F)(F)F.O=C(O)C(F)(F)F.OCCN1CC2(CCN(c3ccccc3)C2)C1 to O=C(O)C(F)(F)F.O=C(O)C(F)(F)F.O=C(O)CN1CCC(F)(F)C2(CCN(c3ccccn3)C2)C1 (configuration not stated), the “Percent Effect” value falls from 6.244% to -9.228%.

Going from OCCN1CCC(F)(F)C2(CCN(c3cccnc3)C2)C1 (configuration not stated) to Cc1ccc(N2CCC3(CN(CCO)CCC3(F)F)C2)nn1.O=C(O)C(F)(F)F (configuration not stated), the “Percent Effect” value falls from 103.9% to 100.9%.

First: FC1(F)CCNCC12CCN(c1cccnc1)C2.O=C(O)C(F)(F)F.O=C(O)C(F)(F)F (configuration not stated)
Second: Fc1cccnc1N1CCC2(CNCCC2(F)F)C1 (configuration not stated)
The “Percent Effect” value of the first is lower: -21.44% for the first, 8.279% for the second.

Going from NCC1(c2cccc(C(F)(F)F)c2)CC1 to Cc1ccc(N2CCN(C)c3ncccc3C2)nn1.O=C(O)C(F)(F)F, the “Percent Effect” value rises from -45.72% to 6.797%.

First: CCC(O)CN1CCN(C(=O)Cc2ccc(OC)cc2OC)CC1 (configuration not stated)
Second: CCOCC(O)CN1CCN(C(=O)Cc2ccc(C)nc2)CC1 (configuration not stated)
The “Percent Effect” value of the first is higher: 102.8% for the first, -10.97% for the second.

First: COCCN1C[C@H]2CC[C@@H]1CN(Cc1ccc3ccccc3n1)C2
Second: CCOCCC(=O)N1C[C@H]2CC[C@@H]1CN(Cc1ccncc1)C2
The “Percent Effect” value of the first is higher: 26.94% for the first, 3.16% for the second.

Compared with CN1CCN(S(=O)(=O)c2cccc(F)c2)Cc2cccnc21.O=C(O)C(F)(F)F, CN1CCN(S(=O)(=O)c2ccccc2)Cc2cccnc21.O=C(O)C(F)(F)F is lower in “Percent Effect” value: 100.3% for the first, 87.5% for the second.

Going from Cc1cnc(N2CCN(C)c3ncccc3C2)nc1.O=C(O)C(F)(F)F to CCc1ccc(CN2CCN(C)c3ncccc3C2)o1.O=C(O)C(F)(F)F.O=C(O)C(F)(F)F, the “Percent Effect” value rises from 1.496% to 45.7%.

First: Cl.Cl.c1ccc(COC[C@H]2CCC[C@@]23CNCCO3)nc1
Second: CN1Cc2ccccc2NC(=O)C12CCNC2 (configuration not stated)
The “Percent Effect” value of the first is lower: 88.66% for the first, 111% for the second.

First: Cc1ccc(N2CC[C@@H]3CN(Cc4c[nH]cn4)C[C@@H]3C2)nn1
Second: OC[C@H]1CN2CCN(c3ccccn3)C[C@@H]2[C@@H]1c1ccccc1
The “Percent Effect” value of the first is lower: -8.039% for the first, 97.55% for the second.

Compared with CN1CCC2(Cc3ccccc3NC2=O)C1 (configuration not stated), CN1CCN2C(=O)N(c3ccccc3)C[C@H]2C1 is higher in “Percent Effect” value: -15.76% for the first, 3.165% for the second.

Going from CN1CCN2C[C@@H](CO)[C@H](c3ccccc3)[C@H]2C1 to OC[C@@H]1CN2CCN(c3ccccn3)C[C@@H]2[C@H]1c1ccccc1, the “Percent Effect” value falls from 108.7% to 91.03%.

Compared with Cc1nc(CC(=O)N2CCN(C)CC2c2ccccc2)cs1 (configuration not stated), Cc1nc(C2(NCC(=O)NC(=O)Nc3ccccc3)CCCCC2)no1 is higher in “Percent Effect” value: -2.978% for the first, 112.9% for the second.

Going from Cc1nc(C2(NCc3ccc(C#N)cc3F)CCCCC2)no1 to Cc1nc(C2(NCc3cc(C#N)ccc3F)CCCCC2)no1, the “Percent Effect” value rises from 2.337% to 11.5%.

Compared with Cc1nc(C2(NCc3cccc(F)c3F)CCCCC2)no1, Cc1nc(C2(NCC(=O)NC(=O)NCC(F)(F)F)CCCCC2)no1 is higher in “Percent Effect” value: -2.659% for the first, 132.3% for the second.
